From the supplement of paper PMC6555819

test system: VDR:RXRa (NR concentration 270 nM, RXRa partner concentration 90 nM); experiment: PBM binding z-score (relative to random genomic background probes); higher = stronger binding; sequences stand for … in GC…GCGATTGACAGCGTAGAATGAAGG
How it was run: (§1)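 Each nuclear receptor dimer, without ligand, was incubated for 1 h on custom Agilent 4×180K protein-binding microarrays. Binding was detected with antibodies against each partner (one per run), and scanned fluorescence was regression-normalized. The binding z-scores are referenced to random human genomic background probes.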

Which PBM binding z-score does the source give for CCTTACGGGTCACGAGGTTATAGCTCGACGAGCG here?
The PBM binding z-score was 5.07.

ACTTACGGGTCAACGAGGTGATAGCACGCGTATA was tested. Which PBM binding z-score did it give?
Its PBM binding z-score is 6.61.

How did the PBM binding z-score turn out when CGAACTAGGTCATTGACAGGTCAGTGAATAGTAA was run?
The PBM binding z-score was 3.9.

GGAACGAGGGCATTGGAGTTGATAGCATGGCGAT was tested. Which PBM binding z-score did it give?
The PBM binding z-score was 2.6.

With TCTATTAATTGAAGGGCAACCGACGAGTCCGTTT as the sequence, how does the PBM binding z-score read?
The PBM binding z-score was 1.05.

With TTTATTAGTTGATTAGGGCAACCGAAACAGCGGA as the sequence, how does the PBM binding z-score read?
Its PBM binding z-score is 0.643.

With CGAACGAGGTCAAGGACAGTGAATCTCCGCACGC as the sequence, how does the PBM binding z-score read?
Its PBM binding z-score is 5.09.

For GCTCGGAGGACAAGGTTAGAGCTTTGTCCGTAGA, which PBM binding z-score is on record?
Its PBM binding z-score is -0.341.

For CCTACTGGGCCAGTCAGAGGTCATTGATCATATG, which PBM binding z-score is on record?
Its PBM binding z-score is 3.67.

For CTCAAAAGGTCGGTTGAGGTGAGTATACGGATAA, which PBM binding z-score is on record?
Its PBM binding z-score is 2.54.

AGTCAAAGTTCAGGATGAGGTAACGTAAAGCACG was tested. Which PBM binding z-score did it give?
Its PBM binding z-score is 2.88.

How did the PBM binding z-score turn out when ATCTCTAGCTAAAGATAGTTCAGTGAATGCAAAT was run?
The PBM binding z-score was 0.182.

For CAAACTAGGTCAAAGGTCACAGTCGAGCCAACCA, which PBM binding z-score is on record?
The PBM binding z-score was 6.63.

ATATGTAGGTTACATCCGGGTTATTCAGGCTATG was tested. Which PBM binding z-score did it give?
The PBM binding z-score was 1.68.

How did the PBM binding z-score turn out when ATATGTAGGTTAGCTGGGGTCATTTAGACTAGGC was run?
The PBM binding z-score was 5.97.

For CCAGACATGTGAGAAGGTAACTCAGCCTCGATTA, which PBM binding z-score is on record?
The PBM binding z-score was -0.439.

Which PBM binding z-score does the source give for TCTCGGACGACACGAAAGGTCAGAGCTCGACATC here?
The PBM binding z-score was 2.96.

Which PBM binding z-score does the source give for CGTCCAAGGTCAAAGCTCAGTGAAGAGATGACGG here?
Its PBM binding z-score is 3.77.

ATCTCTAGGTAAAAGTTAAGTGAATCCCGAGGAT was tested. Which PBM binding z-score did it give?
Its PBM binding z-score is -0.0664.

With TCTAGATGGTCAAAGGTCACACACTCGAAATGCG as the sequence, how does the PBM binding z-score read?
Its PBM binding z-score is 5.33.

With GGAACGAGGGCATTCGAGTTGTTAGCATGGCGAT as the sequence, how does the PBM binding z-score read?
Its PBM binding z-score is 2.82.

For CCTTACGGGTCAAAGTTATAGCACGGGTGGTACG, which PBM binding z-score is on record?
The PBM binding z-score was 3.54.

How did the PBM binding z-score turn out when GCATATAGCTAATACAAGGTGAAAGTCCGATTGT was run?
Its PBM binding z-score is 0.231.

With CCTCGGAGGACAGGAGGTCAGAGCTGTCCGCTTT as the sequence, how does the PBM binding z-score read?
The PBM binding z-score was 1.47.

With AATACATGGTCATCGTAGGCCAGAGTACGCACAG as the sequence, how does the PBM binding z-score read?
Its PBM binding z-score is 0.347.

Which PBM binding z-score does the source give for CCTACTGGGCCAGCAGGTCATTGATATCAACGTT here?
Its PBM binding z-score is 1.26.

GCTAGCAGGTCATTTGGGTCACTCAATGACGGGC was tested. Which PBM binding z-score did it give?
The PBM binding z-score was 5.92.

For CCGAGTAGGTTAGGGGGCATTCAGGCAACGGTGA, which PBM binding z-score is on record?
The PBM binding z-score was 2.93.

CAAACTAGGTCAAGGTGAAAGTCGGTTTGTGCCA was tested. Which PBM binding z-score did it give?
The PBM binding z-score was 2.1.

How did the PBM binding z-score turn out when ATCTGTAGGTTAGCTGGGGTCATTCAGACTAGGC was run?
Its PBM binding z-score is 6.14.

With ATATGTAGATTAGCTGGGGTCATTCAGACTAGGC as the sequence, how does the PBM binding z-score read?
Its PBM binding z-score is 4.91.

For ACAGACAGGTGATGAAGGAAACTCAGGCTATCAT, which PBM binding z-score is on record?
Its PBM binding z-score is -0.266.

With CAAACTAGGTCACCGGAAGGTCTAAGTCCGCATG as the sequence, how does the PBM binding z-score read?
Its PBM binding z-score is 3.1.

CTAACTAGGTCAGAACAGGACAGTGAAGGATGAT was tested. Which PBM binding z-score did it give?
Its PBM binding z-score is 0.705.

TCTAGCAGGCCAGAGTGTCACTCAAGAGGTACGG was tested. Which PBM binding z-score did it give?
The PBM binding z-score was -0.00537.

How did the PBM binding z-score turn out when ATCTCTAGGTAAGACGCAGTTCAGTGAAGAACGC was run?
Its PBM binding z-score is 0.101.

TCATACAGGTAAAGGTGAAAGTCGAACGATATGA was tested. Which PBM binding z-score did it give?
The PBM binding z-score was 1.13.

For ACTATTAGTTGATTTAGGGCAACCGATACGACGC, which PBM binding z-score is on record?
Its PBM binding z-score is 0.131.

How did the PBM binding z-score turn out when TCATATAGGTAAAAGGTGAAACTCGGTGTGGTAA was run?
Its PBM binding z-score is 2.04.

For AATACAGGGTCACTAGTCCAGAGTAGGTACGAAT, which PBM binding z-score is on record?
The PBM binding z-score was 4.05.

test system: VDR homodimer (NR concentration 270 nM); experiment: as above
How it was run: as §1

How did the PBM binding z-score turn out when CCTTACGGGTCACGAGGTTATAGCTCGACGAGCG was run?
Its PBM binding z-score is 1.76.

ACTTACGGGTCAACGAGGTGATAGCACGCGTATA was tested. Which PBM binding z-score did it give?
Its PBM binding z-score is 1.81.

Which PBM binding z-score does the source give for CGAACTAGGTCATTGACAGGTCAGTGAATAGTAA here?
The PBM binding z-score was 2.04.

For GGAACGAGGGCATTGGAGTTGATAGCATGGCGAT, which PBM binding z-score is on record?
Its PBM binding z-score is 2.58.

TCTATTAATTGAAGGGCAACCGACGAGTCCGTTT was tested. Which PBM binding z-score did it give?
Its PBM binding z-score is 2.19.

With TTTATTAGTTGATTAGGGCAACCGAAACAGCGGA as the sequence, how does the PBM binding z-score read?
Its PBM binding z-score is 0.951.

Which PBM binding z-score does the source give for CGAACGAGGTCAAGGACAGTGAATCTCCGCACGC here?
The PBM binding z-score was 3.5.

Which PBM binding z-score does the source give for GCTCGGAGGACAAGGTTAGAGCTTTGTCCGTAGA here?
Its PBM binding z-score is -0.796.

CCTACTGGGCCAGTCAGAGGTCATTGATCATATG was tested. Which PBM binding z-score did it give?
The PBM binding z-score was 3.27.

With CTCAAAAGGTCGGTTGAGGTGAGTATACGGATAA as the sequence, how does the PBM binding z-score read?
Its PBM binding z-score is 0.384.

With AGTCAAAGTTCAGGATGAGGTAACGTAAAGCACG as the sequence, how does the PBM binding z-score read?
Its PBM binding z-score is 2.09.

How did the PBM binding z-score turn out when ATCTCTAGCTAAAGATAGTTCAGTGAATGCAAAT was run?
Its PBM binding z-score is 0.516.

With CAAACTAGGTCAAAGGTCACAGTCGAGCCAACCA as the sequence, how does the PBM binding z-score read?
Its PBM binding z-score is 2.73.

For ATATGTAGGTTACATCCGGGTTATTCAGGCTATG, which PBM binding z-score is on record?
The PBM binding z-score was 0.79.

For ATATGTAGGTTAGCTGGGGTCATTTAGACTAGGC, which PBM binding z-score is on record?
Its PBM binding z-score is 4.51.

With CCAGACATGTGAGAAGGTAACTCAGCCTCGATTA as the sequence, how does the PBM binding z-score read?
Its PBM binding z-score is 0.382.

With TCTCGGACGACACGAAAGGTCAGAGCTCGACATC as the sequence, how does the PBM binding z-score read?
The PBM binding z-score was 0.805.

CGTCCAAGGTCAAAGCTCAGTGAAGAGATGACGG was tested. Which PBM binding z-score did it give?
The PBM binding z-score was 2.15.

For ATCTCTAGGTAAAAGTTAAGTGAATCCCGAGGAT, which PBM binding z-score is on record?
The PBM binding z-score was 0.265.

Which PBM binding z-score does the source give for TCTAGATGGTCAAAGGTCACACACTCGAAATGCG here?
The PBM binding z-score was 2.51.

For GGAACGAGGGCATTCGAGTTGTTAGCATGGCGAT, which PBM binding z-score is on record?
Its PBM binding z-score is 2.43.

For CCTTACGGGTCAAAGTTATAGCACGGGTGGTACG, which PBM binding z-score is on record?
Its PBM binding z-score is 1.46.

How did the PBM binding z-score turn out when GCATATAGCTAATACAAGGTGAAAGTCCGATTGT was run?
The PBM binding z-score was 0.162.

Which PBM binding z-score does the source give for CCTCGGAGGACAGGAGGTCAGAGCTGTCCGCTTT here?
The PBM binding z-score was 0.982.

How did the PBM binding z-score turn out when AATACATGGTCATCGTAGGCCAGAGTACGCACAG was run?
Its PBM binding z-score is 0.322.

For CCTACTGGGCCAGCAGGTCATTGATATCAACGTT, which PBM binding z-score is on record?
The PBM binding z-score was 0.812.

How did the PBM binding z-score turn out when GCTAGCAGGTCATTTGGGTCACTCAATGACGGGC was run?
Its PBM binding z-score is 3.25.

Which PBM binding z-score does the source give for CCGAGTAGGTTAGGGGGCATTCAGGCAACGGTGA here?
The PBM binding z-score was 2.8.

CAAACTAGGTCAAGGTGAAAGTCGGTTTGTGCCA was tested. Which PBM binding z-score did it give?
Its PBM binding z-score is 0.978.

Which PBM binding z-score does the source give for ATCTGTAGGTTAGCTGGGGTCATTCAGACTAGGC here?
The PBM binding z-score was 5.38.

How did the PBM binding z-score turn out when ATATGTAGATTAGCTGGGGTCATTCAGACTAGGC was run?
The PBM binding z-score was 4.47.

With ACAGACAGGTGATGAAGGAAACTCAGGCTATCAT as the sequence, how does the PBM binding z-score read?
The PBM binding z-score was -0.33.

With CAAACTAGGTCACCGGAAGGTCTAAGTCCGCATG as the sequence, how does the PBM binding z-score read?
The PBM binding z-score was 1.68.

With CTAACTAGGTCAGAACAGGACAGTGAAGGATGAT as the sequence, how does the PBM binding z-score read?
Its PBM binding z-score is -0.144.

With TCTAGCAGGCCAGAGTGTCACTCAAGAGGTACGG as the sequence, how does the PBM binding z-score read?
The PBM binding z-score was -0.738.

With ATCTCTAGGTAAGACGCAGTTCAGTGAAGAACGC as the sequence, how does the PBM binding z-score read?
Its PBM binding z-score is 0.544.

For TCATACAGGTAAAGGTGAAAGTCGAACGATATGA, which PBM binding z-score is on record?
The PBM binding z-score was 0.141.

ACTATTAGTTGATTTAGGGCAACCGATACGACGC was tested. Which PBM binding z-score did it give?
The PBM binding z-score was 0.367.

TCATATAGGTAAAAGGTGAAACTCGGTGTGGTAA was tested. Which PBM binding z-score did it give?
The PBM binding z-score was 0.686.

With AATACAGGGTCACTAGTCCAGAGTAGGTACGAAT as the sequence, how does the PBM binding z-score read?
The PBM binding z-score was 2.27.
